Here are results for 3 molecules from PubChem BioAssay (NCI).

This is part of a sample that, as a whole, favours compounds with a hit. Of some 83,000 tested, about 20% had one in any assay.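 Step 1: grow cells in 96-well plates. Step 2: add test compound at a single concentration. Step 3: incubate 48 h. Step 4: record percent growth.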 Values without a mark were called inactive. The calls were made as follows: active = growth percent below 10; inactive = the rest.

The test system of the assay is HL-60(TB) leukemia. The assay can be described thus: NCI-60 one-dose screen, 48 h (100 = growth as untreated, 0 = no growth, -100 = all killed). The conditions noted are these: 10 µM unless noted.
As to `c1ccc(-c2nc3sc(C(c4ccccc4)c4ccccc4)nn3c2-c2ccccc2)cc1`, the growth was 112%.

Take `COc1cccc(/C=C/c2c(C(=O)O)cccc2[N+](=O)[O-])c1OC`: the growth was 97.4%.

With `O=C1C(=O)N(CCCCn2cc(-c3ccccc3)nn2)c2ccccc21`, the growth was 118%.
